Results published in PubChem BioAssay (NCI).
Compounds without any hit were thinned out: in the full panel of roughly 79,000, 15% have a hit. Unmarked numbers belong to inactive results. Active and inactive are the calls of the source. Rule as the data show it: active = growth inhibition above about 70%; inactive = the rest.

Assay: NCI Yeast Anticancer Drug Screen. Data for the cln2 rad14 strain (AID 165);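 also: 0% = growth equal to vehicle treated cultures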
Conditions: S. cerevisiae cln2 rad14 strain, at 50.0 µM, hits give high values
Procedure, shortened: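 Readout is yeast growth inhibition versus vehicle-treated controls, using a strain with cln2 and rad14 alterations exposed to compound.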

Point of comparison: `COc1cc2c(cc1OC)C(=O)C(C1CCCCC1)NC2` (stereo not given), growth inhibition 0.45%. Against it:
- COc1cc2c(cc1OC)C1C(=O)c3c(O)cc4c(c3OC1CO2)C=CC(C)(C)O4 (stereo not given) — higher, 15.3%
- Fc1ccccc1-c1nc2ccccc2s1 — lower, -3.45%
- CCOc1ccc(NC(=S)NC=C(C(N)=O)C(N)=O)cc1 — higher, 19.2%
- O=c1oc2ccccc2c(O)c1C(c1cccc(C(c2c(O)c3ccccc3oc2=O)c2c(O)c3ccccc3oc2=O)c1)c1c(O)c2ccccc2oc1=O — lower, -17.6%
- CCC(=O)Oc1cccc2ccccc12 — lower, -14.3%
- Cc1cc(C)nc(NS(=O)(=O)c2ccc(NC(=O)C(Cl)(Cl)Cl)cc2)n1 — lower, -13%
- OCC[N+]12CCCN1CCC2 — lower, -12.9%
- COc1ccc(/C=C/C(=O)N(C)C)cc1 — higher, 12.4%
- CCOC(=O)C(/C=N/C(=S)Nc1c(C)cccc1C)=C(/O)c1ccccc1 — lower, -18.6%
- CC(C)(C)NC(=O)c1cccc(C(=O)NC(C)(C)C)n1 — lower, -7.9%
- O=c1nc(OCCO)c([N+](=O)[O-])c(C(Cl)(Cl)Cl)[nH]1 — higher, 36.4%
- Cc1ccc2c(c1-c1ccccc1)C(=O)OC2 — higher, 5.35%
- Cc1sc2nc3n(c(=O)c2c1C)N=C(c1ccc([N+](=O)[O-])cc1)CS3 — higher, 24.1%
- Cn1cc(-c2ccccc2)cc1-c1ccccc1 — higher, 4.9%
- CCCCCCC1OCC(C)([N+](=O)[O-])CO1 (stereo not given) — lower, -28.8%
- CN1Cc2ccccc2[C@H]2C(c3ccccc3)=NN(c3ccccc3)[C@H]21 — higher, 9.6%
- CC(=O)OCC1OC(n2nc(C#N)c(C#N)n2)C(OC(C)=O)C1OC(C)=O (stereo not given) — higher, 8.05%
- COc1ccc(OC)c(C(=O)C=C(C(F)(F)F)C(F)(F)F)c1 — lower, -41.6%
- COc1ccc(S(=O)(=O)O)cc1NS(=O)(=O)c1ccc(C)cc1 — lower, -12.2%
- COc1ccc2c3ccc4c(c3n(C)c2c1)C(=O)c1ccccc1C4=O — lower, -14.7%
- Cc1cc(Cl)cc(CN(C)Cn2c(=O)cc[nH]c2=O)c1O — lower, -31.9%
- Cc1nc2sccn2c1C(=O)NC(=O)Nc1ccc(Cl)cc1 — higher, 5.45%
- N#CC(N)(C(=O)CCC(=O)Nc1cccc(Cl)c1)c1ccc(Cl)cc1 (stereo not given) — higher, 8.15%
- COC(=O)c1nc(N)nc(C(=O)OC)c1C(=O)c1ccco1 — lower, -3.7%
- CCOC(=O)/C(N=O)=C(/C)O — lower, -7.95%
- COC(=O)c1nc2nnc(N)n2c(-c2ccc(Cl)cc2)c1C — lower, -15.9%
- Clc1ccc(Nc2ncnc3oc(-c4ccccc4)c(-c4ccccc4)c23)cc1 — lower, -5.05%
- Cc1cccc(NC(=O)/C(=N\NC(C)(C)C)C2NC(=S)NC2=O)c1C (stereo not given) — lower, -6.6%
- CC1(C)CC(=O)C2(C)C(C1O)C2C1C2C(O)C(C)(C)CC(=O)C21C (stereo not given) — lower, -6.75%
- N[C@@H](CCC(=O)NC(Cc1ccccc1)C(=O)NCP(=O)(O)O)C(=O)O (stereo not given in full) — lower, -1.75%
- NC1=NC=NCN1c1ccc(N)cc1 — lower, -54.4%
- COC(=O)C1=CC(O)CCC1c1ccc(OC)cc1 (stereo not given) — lower, -5.8%
- Nc1nc(Sc2ccc([N+](=O)[O-])c3nonc23)c2[nH]cnc2n1 — higher, 17.2%
- COC(=N)CC(=O)C(C)(C)C — lower, -9.65%
- Cc1ncc([N+](=O)[O-])n1CCNC(=O)CCn1ccnc1[N+](=O)[O-] — higher, 1.1%
- CN1C/C(=C\c2ccc(C(=O)O)cc2)C(=O)/C(=C/c2ccc(C(=O)O)cc2)C1 — higher, 20.9%
- CCCCSCc1nc2nc(Cl)c(Cl)nc2[nH]1 — higher, 1.15%
- CC(C)(C)NNC(=O)/C(=C/c1ccc(Oc2ccc(Cl)c(Cl)c2)cc1)NC(=O)c1ccccc1 — lower, -4.2%

For `C/C=C(/C)C(=O)O[C@H]1C[C@@H]2[C@@H](O)c3occ(C)c3C[C@]2(C)[C@@H](C)C1`, the growth inhibition was 90% (active).

Assay: NCI Yeast Anticancer Drug Screen. Data for the bub3 strain (AID 167)
Conditions: S. cerevisiae bub3 mutant strain, at 50.0 µM, hits give high values
Procedure, shortened: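 In this screen, a yeast mutant lacking normal mitotic checkpoint function is challenged with compound. Relative growth versus vehicle gives the inhibition value.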

Point of comparison: `NC1=NC=NCN1c1ccc(N)cc1`, growth inhibition -3.6%. Against it:
- COc1cc2c(cc1OC)C(=O)C(C1CCCCC1)NC2 (stereo not given) — higher, 16.1%
- COc1cc2c(cc1OC)C1C(=O)c3c(O)cc4c(c3OC1CO2)C=CC(C)(C)O4 (stereo not given) — higher, 33.9%
- Fc1ccccc1-c1nc2ccccc2s1 — higher, 6.05%
- CCOc1ccc(NC(=S)NC=C(C(N)=O)C(N)=O)cc1 — higher, 3.9%
- O=c1oc2ccccc2c(O)c1C(c1cccc(C(c2c(O)c3ccccc3oc2=O)c2c(O)c3ccccc3oc2=O)c1)c1c(O)c2ccccc2oc1=O — lower, -5.3%
- CCC(=O)Oc1cccc2ccccc12 — lower, -24.9%
- Cc1cc(C)nc(NS(=O)(=O)c2ccc(NC(=O)C(Cl)(Cl)Cl)cc2)n1 — lower, -42%
- OCC[N+]12CCCN1CCC2 — lower, -15.3%
- COc1ccc(/C=C/C(=O)N(C)C)cc1 — higher, -2.5%
- CCOC(=O)C(/C=N/C(=S)Nc1c(C)cccc1C)=C(/O)c1ccccc1 — lower, -21.2%
- CC(C)(C)NC(=O)c1cccc(C(=O)NC(C)(C)C)n1 — lower, -13.3%
- Cc1ccc2c(c1-c1ccccc1)C(=O)OC2 — higher, 6.25%
- Cc1sc2nc3n(c(=O)c2c1C)N=C(c1ccc([N+](=O)[O-])cc1)CS3 — higher, 7.2%
- Cn1cc(-c2ccccc2)cc1-c1ccccc1 — lower, -14.9%
- CCCCCCC1OCC(C)([N+](=O)[O-])CO1 (stereo not given) — lower, -12.6%
- CN1Cc2ccccc2[C@H]2C(c3ccccc3)=NN(c3ccccc3)[C@H]21 — higher, 41.2%
- CC(=O)OCC1OC(n2nc(C#N)c(C#N)n2)C(OC(C)=O)C1OC(C)=O (stereo not given) — lower, -5.85%
- COc1ccc(OC)c(C(=O)C=C(C(F)(F)F)C(F)(F)F)c1 — lower, -9.3%
- COc1ccc(S(=O)(=O)O)cc1NS(=O)(=O)c1ccc(C)cc1 — higher, 0.05%
- COc1ccc2c3ccc4c(c3n(C)c2c1)C(=O)c1ccccc1C4=O — lower, -22.8%
- Cc1cc(Cl)cc(CN(C)Cn2c(=O)cc[nH]c2=O)c1O — higher, 8.45%
- Cc1nc2sccn2c1C(=O)NC(=O)Nc1ccc(Cl)cc1 — lower, -9.8%
- N#CC(N)(C(=O)CCC(=O)Nc1cccc(Cl)c1)c1ccc(Cl)cc1 (stereo not given) — higher, -2%
- COC(=O)c1nc(N)nc(C(=O)OC)c1C(=O)c1ccco1 — higher, 1.55%
- CCOC(=O)/C(N=O)=C(/C)O — higher, 11.4%
- COC(=O)c1nc2nnc(N)n2c(-c2ccc(Cl)cc2)c1C — lower, -4.35%
- Clc1ccc(Nc2ncnc3oc(-c4ccccc4)c(-c4ccccc4)c23)cc1 — lower, -4.1%
- Cc1cccc(NC(=O)/C(=N\NC(C)(C)C)C2NC(=S)NC2=O)c1C (stereo not given) — lower, -16.4%
- CC1(C)CC(=O)C2(C)C(C1O)C2C1C2C(O)C(C)(C)CC(=O)C21C (stereo not given) — higher, 8.2%
- N[C@@H](CCC(=O)NC(Cc1ccccc1)C(=O)NCP(=O)(O)O)C(=O)O (stereo not given in full) — lower, -10.5%
- COC(=O)C1=CC(O)CCC1c1ccc(OC)cc1 (stereo not given) — lower, -5.45%
- Nc1nc(Sc2ccc([N+](=O)[O-])c3nonc23)c2[nH]cnc2n1 — higher, 29.1%
- COC(=N)CC(=O)C(C)(C)C — lower, -6.25%
- Cc1ncc([N+](=O)[O-])n1CCNC(=O)CCn1ccnc1[N+](=O)[O-] — lower, -18.7%
- CN1C/C(=C\c2ccc(C(=O)O)cc2)C(=O)/C(=C/c2ccc(C(=O)O)cc2)C1 — lower, -5%
- CCCCSCc1nc2nc(Cl)c(Cl)nc2[nH]1 — lower, -44.8%
- CC(C)(C)NNC(=O)/C(=C/c1ccc(Oc2ccc(Cl)c(Cl)c2)cc1)NC(=O)c1ccccc1 — higher, -1.6%

For `O=c1nc(OCCO)c([N+](=O)[O-])c(C(Cl)(Cl)Cl)[nH]1`, the growth inhibition was 80.5% (active).
For `C/C=C(/C)C(=O)O[C@H]1C[C@@H]2[C@@H](O)c3occ(C)c3C[C@]2(C)[C@@H](C)C1`, the growth inhibition was 90.8% (active).
